# Experimental data from PubChem BioAssay AID504848 (National Center for Advancing Translational Sciences (NCATS), 2011).
# Hit rate of the full screen: of about 2,300 compounds, about 1,400 (61%) were called active. Another 29% or so got no clear call; they are omitted. So high a share suggests a set chosen from earlier hits. The list shows a part of the results. Values without a mark were called inactive. The call rests on the fitted dose curve; in most records, active means well fitted inhibition curve with a large enough effect; inconclusive means small, poorly fitted or top-dose-only effect, or effect the other way; inactive means no such curve, though single readings can be large or run the other way.
# Experiment: Confirmation screen for delayed death inhibitors of the malarial parasite plastid, 96 hour incubation; further: nearly all actives have a fitted effect of over 60% in size
# Settings: P. falciparum luciferase growth in erythrocytes; series mostly up to 28.7 µM; activity change, negative = inhibition: at the top concentration
# How it was run: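 Two-generation (96 h, 37 C) exposure of P. falciparum carrying an integrated firefly luciferase reporter in erythrocytes, 0.1% parasitemia and 2% hematocrit final, Albumax-supplemented RPMI. Luminescence decrease measures growth inhibition.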
# On the % scale 0 is the no-effect control and ±100 the full control effect; potency means the concentration at half of the fitted maximal effect.
Compound,Potency,"activity change, negative = inhibition"
CCOC(=O)NC(=O)COC(=O)c1ccc(O)cc1,–,13.7%
CCN(CC)C(=O)C1CCCN(C(=O)c2cc(COc3ccc4ncccc4c3)on2)C1 (centres undefined),11.2 µM (active),–
O=C(CSc1nc2ccccc2n1-c1ccccc1)Nc1ncc(Cl)cc1Cl,10 µM (active),–
O=S(=O)(c1ccc(SCCO)nc1)N1CCOCC1,–,5.43%
O=C(NNc1c2ccccc2nc2ccccc12)C(O)c1ccccc1 (centres undefined),10 µM (active),–
COc1ccc2c(CC(=O)OCC(=O)Nc3cccc(S(N)(=O)=O)c3)coc2c1,–,-6.15%
Cc1cc(C(=O)N2CCCC(N3CCN(c4cccc(C(F)(F)F)c4)CC3)C2)c(C)o1 (centres undefined),10 µM (active),–
COC(=O)C1=CN(Cc2ccc(F)cc2)C=C(C(=O)OC)C1c1ccc(O)c(OC)c1,10 µM (active),–
O=C(c1ccc(CS(=O)c2ccccc2Cl)o1)N1CCN(c2ccccn2)CC1 (centres undefined),1.41 µM (active),–
CCN1CCN(c2ccc(NC(=O)c3ccc([N+](=O)[O-])o3)cc2Cl)CC1,7.94 µM (active),–
Cc1ccc(C(=O)C[n+]2ccccc2C)cc1[N+](=O)[O-],11.2 µM (active),–
O=C(O)c1cc2ccccc2c(N=Nc2cccnc2)c1O,3.98 µM (active),–
CCCCCCCNC(=O)C1(CC2CC(c3ccc(Cl)cc3)=NO2)CCN(C(=O)Cc2ccc(F)cc2)CC1 (centres undefined),7.94 µM (active),–
CCOC(=O)C(CC)(CC)C(=O)/C=C/c1ccc(Br)cc1,6.31 µM (active),–
NC(=O)COc1ccc(NC(=O)CC23CC4CC(CC(C4)C2)C3)cc1,11.2 µM (active),–
CCOC(=O)Cn1nnnc1C(CC)N(Cc1cccs1)Cc1cc2ccc(OC)cc2[nH]c1=O (centres undefined),12.6 µM (active),–
COc1ccc(Cn2c(-c3ccccc3)nc3c(c(=O)c4ccccc4n3C)c2=O)cc1,10 µM (active),–
Cc1cccc(CSc2cccc3cccnc23)c1,12.6 µM (active),–
COc1ccc(C)cc1S(=O)(=O)N1CCN(S(=O)(=O)c2cc(C(=O)O)ccc2C)CC1,8.91 µM (active),–
CN(C(=O)COc1coc(CN2CCN(c3ccccc3)CC2)cc1=O)c1ccccc1,10 µM (active),–
CS(=O)(=O)c1ccc(-c2nnc(NC(=O)c3ccc(S(=O)(=O)N4CCCC4)cc3)o2)cc1,15.8 µM (active),–
Cc1ccc(C)c(-c2nnc(OCC(=O)Nc3cc(C)on3)c3ccccc23)c1,12.6 µM (active),–
O=C(C[n+]1cccc(CNC(=O)c2ccc(OC(F)F)cc2)c1)Nc1ccc(SC(F)F)cc1,1 µM (active),–

Compound,Potency,"activity change, negative = inhibition"
CCCN1CCN(C(=O)C2CCN(S(=O)(=O)c3ccc4c(c3)NC(=O)C(C)S4)CC2)CC1 (centres undefined),7.08 µM (active),–
CCc1noc(C)c1C(=O)NC1CC(C)(C)Cc2c1cnn2-c1ccccc1 (centres undefined),12.6 µM (active),–
CC(C)c1cc(NC(=O)CCl)on1,7.08 µM (active),–
COc1cccc(NC(=O)c2ccc3c(c2)C(=O)N(CC2CCCO2)C3=O)c1 (centres undefined),–,-15.2%
O=C(Nc1ccccc1)N1CCC(O)(c2cccc(C(F)(F)F)c2)CC1,12.6 µM (active),–
O=C(O)CCn1c(-c2ccccc2)cc2c1CCCC2=O,–,-11.5%
Cc1c(/C=N/Nc2nc3ccccc3[nH]2)c2ccccc2n1C,0.891 µM (active),–
O=C(CCNS(=O)(=O)c1cccc2nonc12)NCCc1ccc(Cl)cc1,11.2 µM (active),–
O=C(COc1cc2oc(=O)c3c(c2cc1Cl)CCC3)NCC(O)c1ccccc1 (centres undefined),8.91 µM (active),–
C=C1CCC2[C@](C)(CO)[C@H](O)CC[C@@]2(C)[C@@H]1C/C=C1\C(=O)OC[C@H]1O (some centres undefined),11.2 µM (active),–
Nc1nc(CCl)nc(N(c2ccccc2)c2ccccc2)n1,1.41 µM (active),–
COc1ccc2c(c1)c(C(=O)N/N=C/c1ccc(OC)c(OC)c1)c(C)n2C,8.91 µM (active),–
CC(C)C[C@H](NC(=O)c1[nH]cnc1C(=O)N[C@@H](C)C(=O)OC(C)(C)C)C(=O)OC(C)(C)C,10 µM (active),–
O=S(=O)(CC(CN1CCCCC1)N1CCCCC1)c1ccccc1 (centres undefined),7.94 µM (active),–
COc1ccc(C(=O)Nc2nnc(S(=O)(=O)N3CCOCC3)s2)cc1,15.8 µM (active),–
C/C=C(\C)C(=O)NCCN1C2=NC[C@H](Cc3ccccc3)N2C[C@H]1Cc1ccc(O)cc1,3.55 µM (active),–
CNC(=S)N(CCc1c(C)[nH]c2ccc(C)cc12)Cc1cc(OC)c(OC)c(OC)c1,11.2 µM (active),–
Cn1nnnc1Sc1ncnc2scc(-c3cccc(F)c3)c12,6.31 µM (active),–
CCN(CC)c1ccc(NC(=S)NC(=O)C2CCC2)cc1,11.2 µM (active),–
Cc1cc(C)cc(CC(Cc2nc3ccccc3[nH]2)c2nc3ccccc3[nH]2)c1 (centres undefined),1.12 µM (active),–
C#CCn1c(S(=O)(=O)Cc2ccc(F)cc2)nc(-c2ccccc2)c1-c1ccccc1,12.6 µM (active),–
O=C(NC(Cc1c[nH]c2ccccc12)C(=O)Nc1ccc(F)cc1)c1cccs1 (centres undefined),10 µM (active),–
CCCCN(C)CCCNC(=O)c1cc(=O)[nH]c2ccc(S(=O)(=O)N3CCCCC3C)cc12 (centres undefined),1.12 µM (active),–

Compound,Potency,"activity change, negative = inhibition"
COc1ccc(-c2nc(N3CCN(C)CC3)sc2-c2ccc(OC)cc2)cc1,12.6 µM (active),–
CCCc1cc(=O)oc2cc(OC(C)C(=O)NCc3ccccn3)c(Cl)cc12 (centres undefined),15.8 µM (active),–
CCCn1c(CN2CCN(C(=O)OCC)CC2)nc2cc(NC(=O)C(C)C)ccc21,10 µM (active),–
O=C1C(=O)c2ccccc2C(O)=C1C1CCC(c2ccc(Cl)cc2)CC1 (centres undefined),0.0158 µM (active),–
CC(C)CN1C2CCCC1CC(NC(=S)NCc1ccco1)C2 (centres undefined),10 µM (active),–
Cc1ccc(-n2nnnc2SCC(=O)Nc2ccccc2-c2ccccc2)cc1C,–,-17%
Cc1cccc(N/N=C(\C(N)=O)C2=NC(C)(C)Cc3ccccc32)c1,3.98 µM (active),–
COc1cc2c(cc1OC)[C@@H](NC(=O)C(C)C)[C@H](OCc1ccccc1)C2,–,-82.6%
Cc1c(NC(=O)C(C)Sc2nccn2C)c(=O)n(-c2ccccc2)n1C (centres undefined),–,-5.32%
CN1C(=O)Cc2cc(S(=O)(=O)N3CCN(c4cccc(C(F)(F)F)c4)CC3)ccc21,12.6 µM (active),–
O=C(Nc1ccccc1O)c1ccc([N+](=O)[O-])cc1,12.6 µM (active),–
Cc1ccc(-n2nc3c(=O)n(CCCC(=O)NCc4ccco4)nc(C)c3c2C)cc1,2.24 µM (active),–
CCCc1c(CC)c(=N)c2ccccc2n1C,0.0316 µM (active),–
Cc1ccc(NC(=O)c2ccc3c(SCC(=O)O)c4c(nc3c2)CCCC4)c(Br)c1,7.94 µM (active),–
Cc1ccc(Cl)cc1N1CCN(c2cccc[n+]2C)CC1,2 µM (active),–
CCN(CC)S(=O)(=O)c1cc(NC(=O)C(C)OC(=O)c2[nH]c(C)c(C(C)=O)c2C)ccc1C (centres undefined),1.78 µM (active),–
Cn1c(=O)c2c([nH]c(=O)n2C)n(C)c1=O,–,-20.4%
COc1cccc(NC(C)C(=O)Nc2cc([N+](=O)[O-])ccc2Cl)c1 (centres undefined),3.16 µM (active),–
Cc1onc(NC(=O)c2ccc([N+](=O)[O-])o2)c1Br,11.2 µM (active),–
CC(=O)OC[C@H]1O[C@@H](n2ncc(=O)[nH]c2=O)[C@H](OC(C)=O)[C@@H]1OC(C)=O,–,-11.2%
Cc1ccc(NC(=O)c2nnn(CC(=O)Nc3ccc4c(c3)OCO4)c2N)cc1C,–,0.181%
O=C(O)c1ccc(C=C(c2nc3ccccc3s2)c2nc3ccccc3s2)cc1,15.8 µM (active),–
CCCCCCn1c(=O)[nH]c2nc3cc(N)ccc3nc2c1=O,14.1 µM (active),–

Compound,Potency,"activity change, negative = inhibition"
COc1ccc(/C=C2\CCc3ccccc3C2=O)cc1CN1CCOCC1,15.8 µM (active),–
O=C(Nc1ccccc1SCC1CSc2nc3ccccc3c(=O)n21)c1ccccc1Cl (centres undefined),11.2 µM (active),–
COc1ccc(NC(=O)[C@H](Cc2c[nH]c3ccccc23)NC(=O)[C@@H]2Cc3ccccc3CN2)cc1,6.31 µM (active),–
CC1CCN(C(=O)Cn2c(=O)oc3cc(S(=O)(=O)N4CCCCC4)ccc32)CC1,12.6 µM (active),–
Cc1cc(Sc2nnc(/N=C/N(C)C)s2)c2ccccc2n1,7.08 µM (active),–
CC[C@H]1OC(=O)[C@H](C)[C@@H](O[C@H]2C[C@@](C)(OC)[C@@H](O)[C@H](C)O2)[C@H](C)[C@@H](O[C@@H]2O[C@H](C)C[C@H](N(C)C)[C@H]2O)[C@](C)(O)C[C@@H](C)CN(C)[C@H](C)[C@@H](O)[C@]1(C)O,0.631 µM (active),–
COc1ccc(CN(C(=O)c2oc3ccc(F)cc3c2C)C2CCS(=O)(=O)C2)cc1 (centres undefined),14.1 µM (active),–
C=C[C@]1(C)C[C@@H](OC(=O)CSCCN(CC)CC)[C@]2(C)C(C)CC[C@]3(CCC(=O)[C@H]32)[C@@H](C)[C@@H]1O (some centres undefined),2 µM (active),–
O=C(COc1ccccc1)Nc1nnc(-c2ccc(F)cc2)o1,–,6.86%
COc1ccc(Cc2nc3ccc(C(=O)NCCc4ccccn4)cc3o2)cc1OC,11.2 µM (active),–
COc1ccccc1-c1cc(C(=O)N/N=C/c2cccs2)c2ccccc2n1,6.31 µM (active),–
Cc1cccc(C)c1NC(=O)CCCn1nc(C)c2c(C)n(-c3ccccc3)nc2c1=O,10 µM (active),–
N=C(N)c1ccc(/C=C/c2ccc(C(=N)N)cc2O)cc1,0.251 µM (active),–
COc1ccc2cc(C(=O)/C=C/c3cc(OC)c(O)c(OC)c3)ccc2c1,15.8 µM (active),–
COC(=O)c1cc(=O)n(Cc2cccs2)c(=Nc2ccccc2)s1,–,3.33%
CC1(C)COC(/C=C/c2cccc([N+](=O)[O-])c2)=N1,8.91 µM (active),–
CCOC(=O)c1c(NC(=O)c2c(-c3ccccc3)noc2C)sc(C)c1-c1ccccc1,5.01 µM (active),–
Cc1ccc(C(=O)NCC(=O)NCCCc2ccccc2)s1,–,42.3%
Cc1ccc(NC2=C/C(=N\S(=O)(=O)c3cccs3)c3ccccc3C2=O)c(C)c1,0.0708 µM (active),–
O=C(Nc1cccc([N+](=O)[O-])c1)c1ccc2nsnc2c1,–,3.84%
